PD-1 reverse act: activators reversing PD-1 mediated T-cell inhibition, primary screen, luminescence, primary human CD4 T cells, PD-L1 beads; CellTiter-Glo 96 h; activation, % (test concentration not listed); 29,000 tested, under 10 active; AID 2316, 2010; call rule not given here;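 note: 0% = median vehicle wells and 100% = positive control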
STK33 kin inh: STK33 kinase inhibitors, primary screen, biochemical, luminescence, ADP-Glo, MBP substrate; inhibition, % at 12.5 µM; 27,000 tested, 0.44% active; in the data active = inhibition above about 20%
Target sequence (Q9BYT3 whole entry, looked up): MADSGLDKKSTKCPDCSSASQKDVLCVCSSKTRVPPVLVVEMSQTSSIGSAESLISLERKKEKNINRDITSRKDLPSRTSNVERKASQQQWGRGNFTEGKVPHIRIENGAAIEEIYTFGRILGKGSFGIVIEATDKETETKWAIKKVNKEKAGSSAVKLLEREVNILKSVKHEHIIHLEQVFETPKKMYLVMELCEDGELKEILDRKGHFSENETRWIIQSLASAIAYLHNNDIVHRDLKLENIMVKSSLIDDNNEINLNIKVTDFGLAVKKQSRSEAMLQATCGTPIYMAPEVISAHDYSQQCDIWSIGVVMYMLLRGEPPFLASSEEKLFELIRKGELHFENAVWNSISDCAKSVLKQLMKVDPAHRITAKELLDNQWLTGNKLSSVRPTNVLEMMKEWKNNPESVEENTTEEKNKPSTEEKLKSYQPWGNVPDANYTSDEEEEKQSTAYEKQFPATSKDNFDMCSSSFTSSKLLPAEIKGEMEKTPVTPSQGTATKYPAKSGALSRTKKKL
NOMO-1 viab: NOMO-1 AML cell viability reduction, primary screen, STK33 inhibitor project, CellTiter-Glo luminescence; NOMO-1 AML viability, 72 h; inhibition, % (concentration not given with the values); 37,000 tested, 7.5% active; AID 2330, 2010; in the data active = inhibition above about 80%
* marks the source's active call; other numbers are inactive results; ? = inconclusive; · = not tested or not shown. This is one part of a sample in which hits are shown more often than they occur.

SMILES	PD-1 reverse act	STK33 kin inh	NOMO-1 viab
COC(=O)c1cc(OC)c(OC)cc1NC(=O)CSc1nc(C)cc(C(F)(F)F)c1C#N	·	1.8	-9.1
COC(=O)C1CCCN1S(=O)(=O)c1ccccc1 (stereo not given)	-0.1	·	92.6*
CS(=O)(=O)N(CC(=O)Nc1ccc2ccccc2c1)c1ccc(F)cc1	1.1	0.4	41.4
C[C@@H]1CN([C@H](C)CO)C(=O)Cc2cc(NC(=O)CCCCCC(=O)Nc3ccccc3N)ccc2O[C@H]1CN(C)Cc1ccc(C(F)(F)F)cc1	0.7	·	114.3*
C[C@@H]1CN([C@H](C)CO)C(=O)c2cc(NS(=O)(=O)c3ccccc3)ccc2O[C@@H]1CN(C)Cc1ccc(-c2ccccc2)cc1	-0.1	·	121.3*
C=CCNC(=S)N1N=C2c3ccccc3CCC2C1c1ccccc1Cl (stereo not given)	-0.9	·	109.2*
CS(=O)(=O)N(CC(=O)Nc1cccc(C(F)(F)F)c1)c1ccc(F)c(Cl)c1	-2.5	2.0	53.9
COc1c(OC)c(O)c2c(=O)cc(-c3ccc(O)cc3)oc2c1OC	-1.7	29.3*	114.9*
Nc1ncnc2c1ncn2C1CCC(CO)O1 (stereo not given)	3.4	4.7	-11.9
C[C@@H]1CN([C@H](C)CO)C(=O)Cc2cc(NC(=O)CCCCCC(=O)Nc3ccccc3N)ccc2O[C@@H]1CN(C)Cc1ccc(Oc2ccccc2)cc1	-0.9	·	127.7*
COc1ccc(OC)c(NC(=O)CSc2nnc(-c3cccnc3)s2)c1	·	2.6	110.2*
CCn1c(SCc2nc3ccccc3c(=O)[nH]2)nnc1-c1ccc(Cl)cc1	-0.2	-2.2	-13.2
Cc1ccccc1OCC(=O)Nc1cccc(-c2nnc(-c3ccco3)o2)c1	-0.8	·	66.8
CCOC(=O)c1ccc(NC(=O)CSc2nc3sc4c(c3c(=O)[nH]2)CCCC4)cc1	2.2	7.6	-2.6
COc1ccc(C(c2ccc3cccnc3c2O)N2CCOCC2)cc1 (stereo not given)	-6.8	·	118.4*
O=C(O)COc1cccc(NC(=O)c2ccc(-c3ccccc3)cc2)c1	1.4	2.0	-13.5
C[C@H]1CN([C@@H](C)CO)C(=O)c2cccc(NC(=O)c3ccc(-c4nccs4)cc3)c2O[C@H]1CN(C)Cc1ccc(C(=O)Nc2ccccc2N)cc1	-2.4	·	101.3*
C[C@@H]1CN([C@@H](C)CO)C(=O)c2cccc(NC(=O)C3CC3)c2O[C@H]1CN(C)Cc1ccc(C(=O)Nc2ccccc2N)cc1	-0.8	·	73.0
CCCCOc1cc(C(=O)NCCN(CC)CC)c2ccccc2n1	·	-0.1	-9.1
COc1ccc(CN(C)C[C@@H]2Oc3ccc(NS(=O)(=O)c4ccccc4)cc3CC(=O)N([C@H](C)CO)C[C@@H]2C)cc1	0.9	1.1	5.7
O=C(CN1CCN(S(=O)(=O)c2cccc([N+](=O)[O-])c2)CC1)Nc1ccc(F)cc1	·	1.0	16.1
C[C@@H]1CN([C@@H](C)CO)C(=O)Cc2cc(NC(=O)Nc3ccc(F)cc3)ccc2O[C@@H]1CN(C)C(=O)Nc1ccc(C(F)(F)F)cc1	·	1.1	32.8
CC1=CC(C)(C)N2C(=O)C(=O)c3cc(OC(=O)CN4C(=O)c5ccccc5C4=O)cc1c32	-7.1	5.6	115.4*
CC(=O)c1cccc(NC(=S)NCc2cccnc2)c1	·	14.9	15.2
C[C@@H]1CN([C@H](C)CO)C(=O)c2cccc(NC(=O)c3ccc(-c4nccs4)cc3)c2O[C@H]1CN(C)Cc1ccccc1	-6.6	·	72.6
SMILES	PD-1 reverse act	STK33 kin inh	NOMO-1 viab
CN(C)CCNc1nc2c(c(=O)n(C)c(=O)n2C)n1Cc1c(F)cccc1Cl	2.1	0.9	17.7
CC1CCc2nc(NC(=O)c3ccc(Cc4ccccc4)cc3)sc2C1 (stereo not given)	0.5	·	?
C[C@H]1CN([C@@H](C)CO)C(=O)c2cccc(N(C)C)c2O[C@@H]1CN(C)Cc1ccc(Cl)c(Cl)c1	-1.8	·	44.7
C[C@@H]1CN([C@@H](C)CO)C(=O)c2cccc(NC(=O)CCCCCC(=O)Nc3ccccc3N)c2O[C@H]1CN(C)Cc1ccc(Oc2ccccc2)cc1	-4.4	·	141.4*
Cc1noc(C)c1NC(=O)Nc1ccc2c(c1)C(=O)N([C@H](C)CO)C[C@H](C)[C@H](CN(C)Cc1ccc(C(=O)Nc3ccccc3N)cc1)O2	0.1	·	37.0
C[C@@H]1CN([C@H](C)CO)C(=O)Cc2cc(NS(C)(=O)=O)ccc2O[C@H]1CN(C)Cc1ccc(C(=O)Nc2ccccc2N)cc1	-0.4	·	22.0
C[C@H]1CN([C@@H](C)CO)C(=O)c2cc(NC(=O)Nc3ccccc3)ccc2O[C@@H]1CN(C)Cc1ccc(C(F)(F)F)cc1	0.9	·	?
C[C@@H]1CCCCO[C@H](CN(C)Cc2ccc(Cl)c(Cl)c2)[C@@H](C)CN([C@H](C)CO)C(=O)c2cc(NC(=O)Nc3ccc(F)cc3)ccc2O1	·	2.9	125.7*
O=C(Nc1sc2c(c1C(=O)NCC1CCCO1)CCCC2)c1ccc(Cl)cc1Cl (stereo not given)	0.0	-1.1	27.6
CCc1c(C)nc(SCC(=O)Nc2ccc(OC)cc2)[nH]c1=O	·	-3.7	14.1
Cc1ccc(NC(=O)CN(c2cc(Cl)c(Cl)cc2Cl)S(C)(=O)=O)cc1Cl	0.0	-4.1	84.5*
CN1CCCCC1CCN1c2ccccc2Sc2ccc(S(C)=O)cc21 (stereo not given)	6.5	-3.1	20.3
O=C(CSc1nc2cc3ccccc3cc2[nH]1)Nc1ccccc1Cl	·	3.3	107.7*
Cc1cc(C(=O)N(c2ccccc2)C(C)C2CC2)c(Cl)cc1Cl (stereo not given)	-1.7	·	133.5*
C[C@H](CO)N1C[C@H](C)[C@H](CN(C)Cc2ccc(C(F)(F)F)cc2)Oc2c(NC(=O)C3CCCCC3)cccc2C1=O	·	·	59.3
NC(=O)c1ccccc1NC(=O)CCCN1C(=O)c2ccccc2C1=O	·	1.0	-20.8
C[C@H](CO)N1C[C@H](C)[C@H](CN(C)Cc2ccc(C(=O)Nc3ccccc3N)cc2)Oc2ccc(NS(=O)(=O)c3ccc(F)cc3)cc2CC1=O	-2.3	·	140.0*
CCCN(Cc1cc2cccc(C)c2[nH]c1=O)S(=O)(=O)c1ccccc1	·	0.6	27.9
N#Cc1ccc(-c2ccc(OC(=O)CS(=O)c3ccc(C(F)(F)F)cc3[N+](=O)[O-])cc2)cc1 (stereo not given)	-11.5	1.5	129.3*
C[C@H]1CN([C@@H](C)CO)C(=O)c2cc(NC(=O)Nc3ccc(F)cc3)ccc2O[C@H]1CN(C)Cc1ccc(C(=O)Nc2ccccc2N)cc1	0.1	·	?
O=S1(=O)C=C2C(C1)SC(=S)N2C1CCS(=O)(=O)C1 (stereo not given)	-0.3	·	16.4
C[C@H](CO)N1C[C@H](C)[C@@H](CN(C)S(C)(=O)=O)Oc2c(NC(=O)CCCCCC(=O)Nc3ccccc3N)cccc2C1=O	1.7	·	25.0

Compound activity deposited in PubChem by Broad Institute.
